From PubChem BioAssay (NCI)
Where “and” joins values, the source holds several entries; their conditions need not be identical. Equal values may be shown once. The panel holds about 83,000 compounds, 20% with a hit somewhere; the sample as a whole holds those more often.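 In brief: 96-well plates, 48 h treatment, single concentration, percent growth endpoint.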 A number with no mark means an inactive call. Calls of active or inactive are those of the source. How the source made its calls: active means growth percent below 10; inactive means the rest.

Tested on: MDA-MB-468 breast
Experiment: NCI-60 one-dose screen, 48 h (100 = growth as untreated, 0 = no growth, -100 = all killed)
Settings: 10 µM unless noted

| Structure (SMILES) | growth |
| --- | --- |
| COc1c(B(O)O)cccc1-c1nc2c(F)cc3n[nH]c(C)c3c2c2c1CCCC2 | -7.26% (active) |
| COc1cccc(NC(=O)Nc2ccc(Nc3ncnc4[nH]c(C)c(C)c34)cc2)c1 | 112% |
| Cc1ccc(C(=O)Nc2nc3c(s2)CN(Cc2ccccc2)CC3)cn1 | 67.1% |
| O=C(c1ccc(C(F)(F)F)c(Cl)c1)N(Cc1ccc(Cl)cc1)c1ccc(-c2cc(C(F)(F)F)[nH]n2)c(O)c1 | -11.5% (active) |
| O=C=NC(c1ccccc1)(c1ccccc1)c1ccccc1 | 118% |
| COc1ccc(S(=O)(=O)Nc2cc(/C=C\c3cc(OC)c(OC)c(OC)c3)cc(OC)c2OC)cc1OC | 25.5% |
| O=C1OC(C(O)C(O)CO)C(O)=C1O (stereo not given) | 88.7% and 117% |
| O=[N+]([O-])c1ccccc1CN1CCCCC1 | 89.3% |
| COc1ccc(C2CC(c3ccc(Nc4nc(NCCO)nc(N5CCOCC5)n4)cc3)=Nc3c(N)nc(N)nc3N2)cc1 (stereo not given) | 90.3% |
| Fc1ccc2[nH]cc(-c3nonc3-c3c[nH]c4ccc(Br)cc34)c2c1 | 44.3% |
| COc1cc(-c2nc(SC(C)C)nc(Nc3cccc(C)c3)c2C#N)cc(OC)c1OC | 117% |
| CCN1C(=O)N(CC)C2C1NN=c1s/c(=C\c3ccco3)c(=O)n12 (stereo not given) | 13.8% |
| CCNCCOc1ccc(/C(=C(/CC)c2ccc(Cl)cc2)c2ccc(OCCCN(C)C)cc2)cc1 | -87% (active) |
| C/C(=C(/C)C1CC1CCN(C(=O)c1ccccn1)S(=O)(=O)c1ccc(C)cc1)C1CCCCC1 (stereo not given) | 75.7% |
| COc1cc2c3c(c1O)-c1ccccc1[C@@H]1OC(=O)N(CC2)[C@H]31 | 90% |
| CCOc1cc(NC(=O)c2ccccc2)c(OCC)cc1N | 112% |
| O=C1[C@H]2Cc3c([nH]c4ccccc34)[C@@H](c3ccc(Br)cc3)N2C(=O)CN1C1CCN(Cc2ccccc2)CC1 | -4.01% (active) |
| N#Cc1c(N)c(C(=O)c2ccc3c(c2)OCCO3)n2c1CCCC2 | 35.5% |
| COC(=O)C(Br)(C(=O)OC)C(Br)C(Br)C(Br)c1ccccc1 (stereo not given) | 7.49% (active) |
| Nc1c(Br)cc2c(c1Br)Cc1cc(Cl)ccc1-2 | -5.33% (active) |

| Structure (SMILES) | growth |
| --- | --- |
| C#CC(C)(O)c1ccc(Cl)cc1 (stereo not given) | 94.5% |
| COc1cc(C2CC(c3ccc(Cl)cc3)=NN2c2ccc(Cl)cc2)cc(OC)c1OC (stereo not given) | 100% |
| COP(=O)(OC)C(C)(C)CC(=O)CC(C#N)(C#N)C(C#N)C#N | 104% |
| COc1cc(/C=C/c2cc(/C=C/c3ccc(O)c(OC)c3)n(C(=O)Nc3ccc(C)cc3)n2)ccc1O | -29.1% (active) |
| COc1ccc(/C=N/NC(=O)c2c(N)nn(C)c2Nc2ccccc2)cc1 | -1.26% (active) |
| COc1ccc(-c2nnc3n(C)c(=O)c4ccccc4n23)cc1O | -2.48% (active) |
| COc1ccc2c(N)ncc(C#Cc3cc(C(=O)Nc4ccc(CN5CCN(C)CC5)c(C(F)(F)F)c4)cnc3C)c2c1 | 46.7% |
| COc1ccc(CNc2c3ccccc3nc3ccccc23)c(OC)c1 | 4.83% (active) |
| c1ccc(CN2COc3c(ccc4c3OCN(Cc3ccccc3)C4)C2)cc1 | 0.865% (active) |
| C#Cc1cccc(NC(=O)c2ccc(NC(=O)C=C)cc2)c1 | 14.6% [8.25 µM] |
| CCCCC(CC)OC(=O)C(Br)CC (stereo not given) | 106% |
| Nc1ccc(C2=CC(c3ccc(Cl)cc3)N3C=CSC3=N2)cc1 (stereo not given) | -77.1% (active) |
| COc1cc(NC2=C(Cl)C(=O)c3nc(C)ccc3C2=O)cc(OC)c1 | -78.5% (active) |
| Brc1ccc(C2CC(c3cccc(Nc4ccncc4)c3)=NN2c2ccccc2)cc1 (stereo not given) | 78.2% |
| COc1ccc(C2=NN(C(=O)c3cc(-c4ccc(C)cc4)nc4ccccc34)C(c3cc(-c4ccccc4)nn3-c3ccccc3)C2)cc1 (stereo not given) | 98.1% |
| [2H]C1([2H])[C@H](C)O[C@H](C)C([2H])([2H])N1c1ccc(NC(=O)c2cccc(-c3ccc(OC(F)(F)F)cc3)c2C)cn1 | 41.9% |
| COC(=O)/C=C1\SC(=Nc2cccc(Cl)c2)N(CCc2c[nH]c3ccccc23)C1=O | 54.4% |
| CC(C)(C)c1cc(C(=O)Nc2ccc(C(=O)NCCN)cc2)cc(C(C)(C)C)c1 | -39.5% (active) |
| CCN(CC)CCOC(=O)c1ccc(NC(=O)Nc2cccc(Cl)c2)cc1 | 103% |
| O=S(=O)(OCCOS(=O)(=O)c1ccccc1)c1ccccc1 | 95% |
